CTSL1 counter: counter-screen for PFM18AAP inhibitors: inhibitors of F. hepatica cathepsin L1 | recombinant F. hepatica cathepsin L1, Z-Leu-Arg-MCA fluorescence | hit rate 0.49% among 300,000 | inhibition, % at 5.96 µM;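 active = inhibition above the mean of all tested compounds plus 3 SD, set per screening campaign, cut at about 17% in these data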
A3A deaminase: blocks human APOBEC3A ssDNA deamination. recombinant A3A, FAM/TAMRA ssDNA deamination fluorescence. AID 493011. hit rate 0.41% among 330,000. P31941. inhibition, % at 20 µM;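 active = at least 40% inhibition at 20 µM here, with at most 30% in a related deaminase screen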
Target sequence (P31941 whole entry, looked up): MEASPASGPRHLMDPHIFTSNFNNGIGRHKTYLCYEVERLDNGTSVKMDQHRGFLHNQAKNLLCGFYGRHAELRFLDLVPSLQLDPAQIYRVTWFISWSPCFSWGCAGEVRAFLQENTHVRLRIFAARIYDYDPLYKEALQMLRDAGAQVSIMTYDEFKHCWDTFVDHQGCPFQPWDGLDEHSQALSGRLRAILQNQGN
NALP1 inh: NALP1 inhibition | inhibition, % at 10 µM | hit rate 0.61% among 280,000 | S. cerevisiae NALP1/ASC/caspase-1 growth, X-gal OD620, 72 h; in the data active = inhibition mostly above about 24%, no sharp cut-off; inactive = mostly below about 32%
sPLA2-III inh: Inhibits HGIII-sPLA2 liposome hydrolysis, primary screen; hit rate 0.56% among 370,000; inhibition, % at 12.2 µM; QFRET BODIPY PC-A2 liposome hydrolysis, fluorescence;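 active = inhibition above mean plus 3 SD of compounds lying within the high and low control bounds, cut at about 19% in these data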
Target sequence (Q9NZ20 whole entry, looked up): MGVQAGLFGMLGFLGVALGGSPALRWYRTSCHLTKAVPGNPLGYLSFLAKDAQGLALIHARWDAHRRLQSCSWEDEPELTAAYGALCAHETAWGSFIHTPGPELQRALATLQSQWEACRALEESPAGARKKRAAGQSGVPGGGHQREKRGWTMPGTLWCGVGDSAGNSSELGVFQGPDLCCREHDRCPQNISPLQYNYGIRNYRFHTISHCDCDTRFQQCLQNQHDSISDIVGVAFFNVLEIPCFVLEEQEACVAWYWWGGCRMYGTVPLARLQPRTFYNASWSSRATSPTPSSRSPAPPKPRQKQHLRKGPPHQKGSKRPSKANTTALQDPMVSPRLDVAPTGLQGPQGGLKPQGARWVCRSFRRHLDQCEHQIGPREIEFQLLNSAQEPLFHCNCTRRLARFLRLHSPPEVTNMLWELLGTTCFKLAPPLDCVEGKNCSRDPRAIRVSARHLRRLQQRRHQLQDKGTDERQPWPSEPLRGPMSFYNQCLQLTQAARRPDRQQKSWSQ
A3G deaminase: blocks human APOBEC3G single-stranded DNA deamination; Q9HC16; recombinant A3G, ssDNA deamination FAM/TAMRA fluorescence; inhibition, % at 20 µM; hit rate 0.28% among 330,000;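 active = inhibition of at least 40% at 20 µM, with no more than 30% in the related APOBEC3A deaminase screen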
Of the large screens only hits and unclear results are named; the others gave an inactive call. Compounds with a hit are over-represented: about 2% of the library has one in this group of screens.

COC(=O)[C@]12C[C@H](CC(=O)NCc3ccccc3)C(=O)N(Cc3ccco3)C1=C[C@H](C1CCCC1)O[C@@H]2C	none (no result: CTSL1 counter, A3A deaminase, NALP1 inh, A3G deaminase)
C#CCNC(=O)C[C@H]1C[C@@]2(C(=O)OC)C(=C[C@H](COCc3ccccc3)O[C@@H]2C)N(Cc2cccc3ccccc23)C1=O	none (no result: CTSL1 counter, A3A deaminase, NALP1 inh, A3G deaminase)
O=C(CCl)Nc1ccc(Oc2cnc3ccccc3n2)cc1	CTSL1 counter 23
Cn1cnnc1SCc1ccc(-c2ccc(Br)cc2)o1	CTSL1 counter 60
O=C(c1cnc2n(c1=O)CCS2)N1CCc2ccccc21	none
CCN(Cc1ccccc1)Cc1ccc(OCc2ccccc2)cc1	NALP1 inh 38
CC1CCCCC12NC(=O)N(CC(=O)Nc1ccccc1F)C2=O (stereo not given)	none (no result: CTSL1 counter, NALP1 inh)
CCC[C@H]1[C@@H](OC(=O)NCc2ccc(Cl)c(Cl)c2)CC[C@@]23CCCN2C(=O)CCC[C@@H]13	none (no result: CTSL1 counter, A3A deaminase, NALP1 inh, A3G deaminase)
O=C(CSc1nnc(-c2cccnc2)n1Cc1ccco1)Nc1cc(Cl)ccc1F	none (no result: CTSL1 counter, A3A deaminase, NALP1 inh, A3G deaminase)
CC(=O)c1c(C)oc2c1C(=O)c1ccccc1C2=O	none (no result: A3A deaminase, A3G deaminase)
COC(=O)[C@]1(C)N[C@H](CN(C)C(=O)Nc2ccccc2)[C@@H]2C(=O)N(C)C(=O)[C@@H]21	none (no result: CTSL1 counter, NALP1 inh)
Cc1ccc(OCCN2CCNCC2)c([N+](=O)[O-])c1	none
CCCCCCCCN1C(=O)[C@@H](CC(=O)NCc2cccs2)C[C@@]2(C(=O)OC)C1=C[C@H](C(C)C)O[C@@H]2C1CC1	none (no result: CTSL1 counter, A3A deaminase, NALP1 inh, A3G deaminase)
O=C(NCc1ccco1)c1cc(-c2cccc(Cl)c2)on1	none
CC1=CC(C)(C)NC(=S)N1c1ccc2ccccc2c1	none
OCCC1CN(Cc2cccn2-c2ccccn2)CCN1C1CCCCC1 (stereo not given)	CTSL1 counter 74.3
COc1ccc(NC(=O)CSc2ncnc3scc(-c4ccc(C)cc4)c23)cc1OC	none (no result: CTSL1 counter, A3A deaminase, NALP1 inh, A3G deaminase)
CC(=O)c1cc(-c2ccccc2-c2ccccc2)c(=O)n2c1CCC2	none (no result: CTSL1 counter, A3A deaminase, NALP1 inh, A3G deaminase)
CCOC(=O)C1=C(C)Nc2[nH]c(=O)[nH]c(=O)c2C1c1cccs1 (stereo not given)	none
COc1ccc(/C=C2/CN(Cc3ccc(OC)cc3OC)C3=N[C@H](c4ccccc4)CC(=O)N32)cc1	none (no result: CTSL1 counter, A3A deaminase, NALP1 inh, A3G deaminase)
COc1cccc(NC(=O)COC(=O)Cc2ccc(Cl)cc2)c1	NALP1 inh 30.5
O=C(Nc1ccc2ccccc2c1)NC1CCCCN(Cc2ccc(Cl)cc2)C1=O (stereo not given)	none (no result: CTSL1 counter, A3A deaminase, NALP1 inh, A3G deaminase)
CCCCN(C(=O)Nc1ccccc1)C1CCS(=O)(=O)C1 (stereo not given)	none (no result: CTSL1 counter, NALP1 inh)
COc1ccc2c(c1O)C(=O)c1ccccc1C2=O	none (no result: sPLA2-III inh)
O=C1C(NS(=O)(=O)c2cccs2)=C(N2CCOCC2)C(=O)c2ccccc21	none
COc1cc(OC)cc(-c2n[nH]c(=S)n2-c2ccc3c(c2)OCO3)c1	none
O=C(Nc1ccc(Nc2cccnc2)cc1)c1c[nH]c2ccccc12	sPLA2-III inh 25.5 (no result: CTSL1 counter, A3A deaminase, NALP1 inh, A3G deaminase)
Cc1cc(C)c2sc(N(CCN(C)C)C(=O)c3cc(Cl)sc3Cl)nc2c1	CTSL1 counter 17
CC(=O)N1C(C(=O)O)CSC1c1ccc(C)cc1 (stereo not given)	NALP1 inh 42
Clc1cccc(CN2CCN(c3ncc(Cc4ccccc4)cn3)CC2)c1Cl	none (no result: CTSL1 counter, A3A deaminase, NALP1 inh, A3G deaminase)
Cc1ccc2oc(=O)c3cc(C(=O)NCCCN4C(C)CCCC4C)sc3c2c1 (stereo not given)	CTSL1 counter 17
CCCCNC(=S)NNC(=O)c1c(Cl)c(C)nn1C	none
COc1ccccc1-n1c(CNC(=O)c2ccc(S(=O)(=O)N3CCOCC3)cc2)n[nH]c1=S	A3G deaminase 42
COC(=O)C1CC23C=CCN4CCC5(c6ccccc6NC15C2C)C43 (stereo not given)	NALP1 inh 37.1
OCCOCCn1c(C(CO)Nc2nc(-c3cccc(Br)c3)cs2)nc2ccccc21 (stereo not given)	none (no result: NALP1 inh)
CC(=O)C1CCC2C3CC=C4CC(SC(=N)N)CCC4(C)C3CCC12C (stereo not given)	sPLA2-III inh 37 (no result: CTSL1 counter, A3A deaminase, NALP1 inh, A3G deaminase)
CCn1c2ccccc2c2nc3ccccc3nc21	none (no result: sPLA2-III inh)
COC(=O)[C@H](CC(C)C)N1Cc2nnn(CC3CCCCC3)c2-c2ccccc2S1(=O)=O	none (no result: CTSL1 counter, A3A deaminase, NALP1 inh, A3G deaminase)
Fc1ccc(C2CCCN2Cc2nc(Cc3ccccc3F)no2)cc1 (stereo not given)	NALP1 inh 24.5
CC(=O)NCC1COc2ccccc2O1 (stereo not given)	none (no result: NALP1 inh)
COC(=O)[C@H](C(C)C)N1CCc2nnn(Cc3ccccc3)c2-c2cc(F)ccc2S1(=O)=O	none (no result: CTSL1 counter, A3A deaminase, NALP1 inh, A3G deaminase)
O=C1COc2ccc(N3C(=O)C=CC3=O)cc2N1	A3G deaminase 49 (no result: sPLA2-III inh)
COc1cccc(NC(=S)NN=C2CCC(C(C)(C)C)CC2)c1 (stereo not given)	CTSL1 counter 20
C/C(C=NNC(=O)CSc1nnc(-c2ccc(Cl)cc2)n1-c1ccccc1)=C\c1ccccc1	none (no result: CTSL1 counter, A3A deaminase, NALP1 inh, A3G deaminase)
Cc1ccc(N2C(=O)CC(Sc3ccccc3C(=O)O)C2=O)cc1C (stereo not given)	NALP1 inh 35.7
COC(=O)[C@H](C(C)C)N(Cc1cn(Cc2ccc(C)cc2)nn1)S(=O)(=O)c1ccc(F)cc1Br	none (no result: CTSL1 counter, A3A deaminase, NALP1 inh, A3G deaminase)
COC(=O)[C@]1(C#N)CC(=O)N(Cc2ccc(Cl)cc2)[C@@H]1c1ccccc1	none (no result: CTSL1 counter, A3A deaminase, NALP1 inh, A3G deaminase)
Cc1ccc(-n2c(SCC(=O)Nc3ccc(N4CCOCC4)cc3)nc3ccccc3c2=O)cc1	none
C/C(=N\Nc1ccc(C)c(Cl)c1)c1ccncc1	CTSL1 counter 18.9
Clc1ccc(Oc2nc3ccccc3n3cccc23)cc1	CTSL1 counter 26.4
O=C(CN1CCCC1)N1CCCc2c1c(=O)oc1ccc(OCc3ccccc3)cc21	NALP1 inh 29
CCN1C(=O)/C(=C\c2ccco2)C(C(=O)OC)=C1C	none
O=C(NCc1cccnc1)O[C@H]1CC[C@@]23CCCN2C(=O)CCC[C@H]3C1	none (no result: CTSL1 counter, A3A deaminase, NALP1 inh, A3G deaminase)
CCOc1ccc(-n2c(SCC(=O)Nc3ccc(S(=O)(=O)Nc4cc(C)nc(C)n4)cc3)nnc2-c2cccc(C)c2)cc1	none (no result: CTSL1 counter, A3A deaminase, NALP1 inh, A3G deaminase)
Cc1ccc(NC(=O)C2CCCN(c3nnc(-n4cccc4)s3)C2)c(C)c1 (stereo not given)	none (no result: CTSL1 counter, A3A deaminase, NALP1 inh, A3G deaminase)
O[C@@H]1[C@@H](O)[C@H](n2c3ccc(Cl)cc3c3ccc4c5cc(Cl)ccc5[nH]c4c32)OC[C@H]1O	none (no result: CTSL1 counter, A3A deaminase, NALP1 inh, A3G deaminase)
CCn1ncc(C(=O)Nc2cccc(Cl)c2)c1C	NALP1 inh 45
CN(C)[C@H]1CCN(c2ccc3c(c2)O[C@H]2CCN(C2)S3(=O)=O)C1	none (no result: CTSL1 counter, A3A deaminase, NALP1 inh, A3G deaminase)
N=c1sccn1CC(=O)Nc1ccccc1Oc1ccccc1	NALP1 inh 38
O=c1[nH]c2cc3c(cc2cc1C(c1nnnn1Cc1ccccc1)N1CCN2CCCC2C1)OCCO3 (stereo not given)	NALP1 inh 29
COc1cc(Br)c(C(=O)c2nccc3cc(OC)c(OC)cc23)cc1OC	CTSL1 counter 103 (no result: NALP1 inh)
Cc1nc(C)c(/C(O)=C/c2nc3ccccc3oc2=O)s1	NALP1 inh 61
CNC(=O)C1(C(F)(F)F)C/C(=C\CCO)CCCO1 (stereo not given)	CTSL1 counter 18.1
Cc1cccc(C(=O)Oc2c(Br)cc(Br)cc2/C=N/NC(=O)c2ccncc2)c1	NALP1 inh 28
COc1ccc(-n2nc3c(N4CCC(C(=O)N5CCCCCC5)CC4)nnc(C)c3c2C)cc1	CTSL1 counter 27.8
Cn1c(=O)c2cc(S(=O)(=O)NC(Cc3ccccc3)C(=O)NCc3ccco3)ccc2n(C)c1=O (stereo not given)	CTSL1 counter 31
